Measured values: the supplement of paper PMC3334620
The full ranking holds about 33,000 sequences; the median of “E-score (-0.5 to 0.5)” is about -0.04, and the highest 2% start at about 0.36. What follows is part of a selection rich in the highest values, with near analogues and random picks from the rest.

Target: T1, Hmlalpha2 (UniProt P0CY09)
T1 sequence: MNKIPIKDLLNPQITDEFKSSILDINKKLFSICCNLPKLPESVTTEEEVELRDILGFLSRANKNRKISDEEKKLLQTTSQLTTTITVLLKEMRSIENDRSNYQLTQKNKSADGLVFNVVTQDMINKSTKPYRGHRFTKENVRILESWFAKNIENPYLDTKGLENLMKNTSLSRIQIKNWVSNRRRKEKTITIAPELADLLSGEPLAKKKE
Experiment: PBM E-score (8-mer binding enrichment) (E-score (-0.5 to 0.5)); higher = stronger / more preferred TF binding
Conditions: protein concentration: 200 nM; construct: GST-full length
Method in brief: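 Yeast transcription factors, full-length or as DNA-binding domains, were expressed with a GST tag using PURExpress in vitro transcription/translation. At about 100-200 nM they were applied to universal all-10-mer Agilent arrays, double-stranded by primer extension on fresh or once-stripped slides. Fluorescent anti-GST detected bound protein, and masliner normalised the scans. E-scores for ungapped eight-base words, pooled with reverse complements, came from the Universal PBM Analysis Suite.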

Sequence | PBM E-score
CTATAATA | -0.00916
GTCACACA | 0.15
GTTACAAA | 0.303
ATACCTGA | 0.0295
AGCTTAAA | -0.0456
AGTTAACG | 0.248
ACATACCA | 0.227
CTTTACTA | 0.252
ATATGTTC | 0.198
AATACGCT | 0.234
GCATGTCC | -0.0024
GAATAACC | -0.0464
AATGTGTA | 0.371
ATGTAAAA | 0.474
CGAAACCC | -0.121
ACCCTGCA | 0.0038
GGCCAGCC | -0.192
GGGTTCGA | -0.248
GTACATTA | 0.316
TCATTCCA | -0.147
CATACCTC | 0.0518
GACGCGTA | 0.383

Sequence | PBM E-score
GCGTAACA | 0.29
ACACGGAT | 0.36
AGACACAT | 0.128
CATAACAA | 0.323
ACTACATG | 0.43
ACACGTAT | 0.369
ACACATAG | 0.282
ATGTTATA | 0.418
CAATTACG | 0.349
ACATAGCC | 0.231
GCCGTGTA | 0.432
GTGTATTA | 0.421
CTTTAAAC | 0.153
GCTTAGAA | -0.00669
ACCACGGG | -0.213
CGCATGTC | 0.274
AGTAGTGC | -0.153
CCGGTGCA | -0.247
ACATGGTC | 0.308
CCGTGTCA | 0.351
GGTGTTTA | 0.112
TATTTAAA | 0.207

Sequence | PBM E-score
CTTTCATA | 0.162
ATAGGCAC | -0.216
TCCCAGGA | -0.361
AAGATCCG | -0.207
ATCGCTCG | -0.128
AGGGCCCA | -0.239
GTTGTTAA | 0.359
GCCAGGAC | -0.269
AACAACGG | 0.138
CTTACACA | 0.408
CAGATACC | -0.251
ATTTAACA | 0.429
GTTAACCA | 0.285
TGACCAAA | -0.0837
ATTTGCGA | 0.0385
CACGCGTG | 0.374
ATGTTGAG | 0.33
AAATATTA | 0.317
ACATGATA | 0.435
TACATACA | 0.443
CGGGCAAC | -0.261
TAATACAA | 0.375

Sequence | PBM E-score
CTGTAGTC | -0.0729
AGACACGG | 0.228
TACAGGTA | 0.135
ATATAATA | 0.199
ACTCCTCC | -0.17
GGGTATCA | -0.118
ACATGGTG | 0.414
GCCTGTCA | -0.0584
GGTTAACC | -0.142
ATCGCGTC | 0.216
AATCTGTA | 0.186
AATGTTAA | 0.364
GGGGATAA | -0.178
GATACATA | 0.32
CAAGGGTC | -0.199
AGTAGACG | 0.0433
TAACTCGA | 0.277
GGCGTATA | 0.106
GTAAAAAC | 0.385
GGTGTACA | 0.211
